Test results taken from PubChem BioAssay AID1159580 (chemical genetic matrix, 2015).
Values joined by “and” are separate entries in the source; they are usually repeats but may differ in a detail not shown here. Equal values may be shown once. Hit rate of the full screen: of about 5,500 compounds, about 2,000 (36%) were called active. About 18% were inconclusive and are not listed. Cut-off read from the data, not from the text of the source: active = normalized growth mostly below about 0.91 (no sharp cut-off); inconclusive = no clear call, values can overlap the other calls; inactive = mostly above about 0.92. This is one part of the list.

Assay: chemical genetic growth profiling, strain panel (AID 1159580);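 note: tested at 20 µM; growth read once vehicle control cultures reached saturation at 30 °C; 1 = growth at the plate median or of vehicle wells; lower values mean less growth of the strain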
Details: S. cerevisiae deletion strains, growth OD

Measured: normalized growth

C[C@@H]1CC[C@]2(C(=O)O)CC[C@]3(C)C(=CCC4[C@@]5(C)CC[C@H](O)C(C)(C)C5CC[C@]43C)C2[C@H]1C (stereo partly specified)
inactive: locus YAL021C, strain ccr4, hits give low values 0.995 | locus YAL026C, strain drs2, hits give low values 1.01 | locus YAL030W, strain snc1, hits give low values 0.995 | locus YBL061C, strain skt5, hits give low values 1.01 | locus YBR009C, strain hhf1, hits give low values 1.01 | locus YBR021W, strain FUR4, hits give low values 1.03 | locus YBR023C, strain chs3, hits give low values 1.01 | locus YBR171W, strain sec66, hits give low values 1 | locus YBR229C, strain ROT2, hits give low values 1.03 | locus YBR231C, strain swc5, hits give low values 1.01 | locus YBR279W, strain paf1, hits give low values 1 | locus YCL011C, strain gbp2, hits give low values 1 | locus YCL016C, strain dcc1, hits give low values 1.01 | locus YCL029C, strain bik1, hits give low values 1 | locus YCL061C, strain MRC1, hits give low values 0.997 | locus YCL069W, strain vba3, hits give low values 1.01 | locus YCR088W, strain abp1, hits give low values 0.993 | locus YDL005C, strain med2, hits give low values 0.998 | locus YDL035C, strain GPR1, hits give low values 1.04 | locus YDL040C, strain nat1, hits give low values 0.992 | locus YDL074C, strain BRE1, hits give low values 1.07 | locus YDL101C, strain DUN1, hits give low values 1.03 | locus YDL134C, strain PPH21, hits give low values 1.08 | locus YDL185W, strain tfp1, hits give low values 0.999 | locus YDL192W, strain arf1, hits give low values 1.01 | locus YDR001C, strain nth1, hits give low values 1 | locus YDR069C, strain doa4, hits give low values 1 | locus YDR101C, strain arx1, hits give low values 1.01 | locus YDR137W, strain rgp1, hits give low values 1.04 | locus YDR150W, strain NUM1, hits give low values 1.03 | locus YDR159W, strain sac3, hits give low values 1 | locus YDR162C, strain NBP2, hits give low values 1.07 | locus YDR195W, strain ref2 0.974 | locus YDR297W, strain sur2, hits give low values 1 | locus YDR318W, strain mcm21, hits give low values 0.993 | locus YDR334W, strain swr1, hits give low values 1 | locus YDR335W, strain msn5, hits give low values 0.997 | locus YDR388W, hits give low values 1 | locus YDR392W, strain spt3, hits give low values 0.911 | locus YDR502C, strain sam2, hits give low values 0.997 | locus YEL003W, strain gim4, hits give low values 0.998 | locus YEL037C, strain rad23, hits give low values 1 | locus YEL061C, strain CIN8 (second series), hits give low values 0.995 | locus YEL061C, strain CIN8, hits give low values 1.02 | locus YER015W, strain faa2, hits give low values 1.01 | locus YER016W, strain bim1, hits give low values 0.999 | locus YER110C, hits give low values 1.01 | locus YER111C, strain swi4, hits give low values 0.984 | locus YER155C, strain BEM2 (second series), hits give low values 0.992 | locus YER155C, strain BEM2, hits give low values 1.02 | locus YER167W, strain BCK2, hits give low values 1.03 | locus YFR010W, strain ubp6, hits give low values 0.983 | locus YGL078C, strain dbp3, hits give low values 0.985 | locus YGL167C, strain pmr1, hits give low values 1 | locus YGL173C, strain kem1, hits give low values 1.01 | locus YGL227W, strain vid30, hits give low values 0.994 | locus YGL240W, strain doc1, hits give low values 0.998 | locus YGL248W, strain PDE1, hits give low values 1.03 | locus YGL253W, strain hxk2, hits give low values 1.01 | locus YGR135W, strain pre9, hits give low values 0.996 | locus YGR229C, strain SMI1, hits give low values 1.06 | locus YGR252W, strain gcn5, hits give low values 1.01 | locus YHR013C, strain ard1, hits give low values 0.996 | locus YHR027C, strain rpn1, hits give low values 0.995 | locus YHR030C, strain SLT2, hits give low values 1.02 | locus YHR079C, strain IRE1 (second series), hits give low values 0.996 | locus YHR079C, strain IRE1, hits give low values 1.02 | locus YHR094C, strain hxt1, hits give low values 1.01 | locus YHR129C, strain ARP1, hits give low values 1.03 | locus YHR142W, strain chs7, hits give low values 1.03 | locus YHR200W, strain rpn10, hits give low values 0.986 | locus YIL066C, strain RNR3, hits give low values 1.07 | locus YIL073C, strain SPO22, hits give low values 0.999 | locus YIL125W, strain kgd1, hits give low values 1 | locus YIR030C, strain dcg1, hits give low values 0.997 | locus YJL092W, strain hpr5, hits give low values 0.999 | locus YJL095W, strain BCK1 (second series), hits give low values 0.988 | locus YJL095W, strain BCK1, hits give low values 1.08 and 1.01 | locus YJL115W, strain asf1, hits give low values 0.992 | locus YJL129C, strain trk1, hits give low values 1.01 | locus YJL134W, strain LCB3, hits give low values 1.02 | locus YJL154C, strain vps35, hits give low values 0.997 | locus YJL164C, strain tpk1, hits give low values 1.01 | locus YJL166W, strain qcr8, hits give low values 1 | locus YJL168C, strain set2, hits give low values 0.986 | locus YJL187C, strain SWE1 (second series), hits give low values 1.05 | locus YJL187C, strain SWE1, hits give low values 0.997 | locus YJR043C, strain POL32, hits give low values 1.06 | locus YJR066W, strain TOR1, hits give low values 1.02 | locus YKL068W, hits give low values 1.01 | locus YKL160W, strain elf1, hits give low values 1 | locus YKL190W, strain CNB1, hits give low values 1.02 | locus YKR001C, strain vps1, hits give low values 1.02 | locus YKR026C, strain gcn3, hits give low values 0.996 | locus YKR091W, strain srl3, hits give low values 0.991 | locus YLL001W, strain dnm1, hits give low values 0.989 | locus YLL026W, hits give low values 0.989 | locus YLL041C, strain sdh2, hits give low values 0.995 | locus YLR027C, strain aat2, hits give low values 1.01 | locus YLR039C, strain RIC1, hits give low values 1.14 | locus YLR058C, strain SHM2, hits give low values 1.04 | locus YLR102C, strain apc9, hits give low values 0.987 | locus YLR113W, strain HOG1, hits give low values 0.995 | locus YLR221C, strain rsa3, hits give low values 1 | locus YLR258W, strain gsy2, hits give low values 1.01 | locus YLR262C, strain YPT6 (second series), hits give low values 1.02 | locus YLR262C, strain YPT6, hits give low values 1.11 | locus YLR268W, strain sec22, hits give low values 1.01 | locus YLR320W, strain mms22, hits give low values 1.01 | locus YLR330W, strain CHS5, hits give low values 1.03 | locus YLR342W, strain FKS1 (second series), hits give low values 1.02 | locus YLR342W, strain FKS1, hits give low values 1 | locus YLR357W, strain rsc2, hits give low values 0.975 | locus YLR370C, strain arc18, hits give low values 0.998 | locus YLR371W, strain rom2, hits give low values 0.995 | locus YLR384C, strain iki3, hits give low values 0.995 | locus YLR418C, strain cdc73, hits give low values 1.02 | locus YML016C, strain PPZ1, hits give low values 1.03 | locus YML032C, strain rad52, hits give low values 0.988 | locus YML120C, strain ndi1, hits give low values 0.999 | locus YML124C, strain tub3, hits give low values 0.999 | locus YMR058W, strain fet3, hits give low values 1.01 | locus YMR078C, strain ctf18, hits give low values 0.976 | locus YMR125W, strain sto1, hits give low values 0.986 | locus YMR129W, hits give low values 0.997 | locus YMR205C, strain PFK2, hits give low values 0.991 | locus YMR223W, strain ubp8, hits give low values 0.992 | locus YMR231W, strain pep5, hits give low values 0.998 | locus YMR263W, strain SAP30, hits give low values 1.04 | locus YMR307W, strain GAS1, hits give low values 1.15 | locus YNL067W, strain RPL9B, hits give low values 1.06 | locus YNL071W, strain lat1, hits give low values 1.01 | locus YNL128W, strain TEP1, hits give low values 1.04 | locus YNL183C, strain NPR1, hits give low values 0.993 | locus YNL209W, strain ssb2, hits give low values 0.993 | locus YNL233W, strain BNI4, hits give low values 1.05 | locus YNL248C, strain rpa49, hits give low values 1.01 | locus YNL250W, strain rad50, hits give low values 0.997 | locus YNL271C, strain bni1, hits give low values 0.991 | locus YNL298W, strain CLA4, hits give low values 1.01 | locus YNL307C, strain MCK1, hits give low values 1.01 | locus YNL322C, strain KRE1 (second series), hits give low values 0.979 | locus YNL322C, strain KRE1, hits give low values 1.03 | locus YNR049C, strain mso1, hits give low values 0.993 | locus YNR052C, strain pop2, hits give low values 0.982 | locus YOL012C, strain htz1 1.17 | locus YOL147C, strain pex11, hits give low values 0.992 | locus YOR001W, strain rrp6, hits give low values 1.01 | locus YOR061W, strain CKA2, hits give low values 1.03 | locus YOR069W, strain VPS5, hits give low values 1.02 | locus YOR070C, strain gyp1, hits give low values 1.01 | locus YOR080W, strain dia2, hits give low values 0.998 | locus YOR083W, strain WHI5, hits give low values 0.99 | locus YOR106W, strain vam3, hits give low values 1.01 | locus YOR136W, strain idh2, hits give low values 0.993 | locus YOR144C, strain elg1, hits give low values 0.99 | locus YOR184W, strain ser1, hits give low values 1.03 | locus YOR231W, strain MKK1, hits give low values 1.02 | locus YOR265W, strain rbl2, hits give low values 0.999 | locus YOR270C, strain vph1, hits give low values 1 | locus YOR290C, strain snf2, hits give low values 0.995 | locus YOR316C, strain cot1, hits give low values 1.01 | locus YPL051W, strain arl3, hits give low values 1.01 | locus YPL055C, strain LGE1, hits give low values 1.1 | locus YPL078C, strain atp4, hits give low values 1 | locus YPL106C, strain sse1, hits give low values 0.984 | locus YPL240C, strain hsp82, hits give low values 1.01 | locus YPL256C, strain CLN2, hits give low values 0.993 | locus YPR119W, strain clb2, hits give low values 1 | locus YPR141C, strain kar3, hits give low values 0.998 | locus YPR163C, strain tif3, hits give low values 0.997 | locus YPR167C, strain met16, hits give low values 1.01 | strain wtn01, hits give low values 1.02
active: locus YGL086W, strain mad1, hits give low values 1.28 [resistant] | locus YKL085W, strain MDH1 (second series), hits give low values 1.33 [resistant] | locus YKL085W, strain MDH1, hits give low values 1.33 [resistant]
